Assay results from PubChem BioAssay (NCATS).
Results filed as inconclusive are left out. A call without a number means that no potency is given here. Calls of active or inactive are those of the source. Calls come from the whole dose curve; as a rule, active = well fitted activation curve with a large enough effect; inconclusive = small, poorly fitted or top-dose-only effect, or another doubt; inactive = no such curve, though single readings can be large or run the other way.

Experiment: Cell Proliferation Assay against the TMD8 Cell Line (Caspase readout at 8 hrs) (AID 651713)
Details: TMD8 lymphoma cells, caspase activation luminescence; series mostly up to 46.1 µM
How it was run: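 Luminescent caspase 3/7 assay; TMD8 cells, 8 h treatment at 37C, 5% CO2. Normalisation: DMSO 0%, 9.2 uM bortezomib 100%.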

SMILES | Potency
CCOC(=O)C1=C[C@@]2(CC)CCCN3CCc4c(n1c1ccccc41)[C@H]32 | inactive
CN[C@@H](C)C(=O)N[C@H]1CCCC[C@H]2CC[C@@H](C(=O)N[C@@H](c3ccccc3)c3cn(CCCCc4ccc(CCCCn5cc([C@@H](NC(=O)[C@@H]6CC[C@@H]7CCCC[C@H](NC(=O)[C@H](C)NC)C(=O)N76)c6ccccc6)nn5)cc4)nn3)N2C1=O | inactive
Nc1nccc(-c2ccc3noc(-c4ccc(Cl)cc4)c3c2)n1 | inactive
CN([C@@H](Cc1ccc(OS(=O)(=O)c2cccc3cnccc23)cc1)C(=O)N1CCN(c2ccccc2)CC1)S(=O)(=O)c1cccc2cnccc12 | inactive
COc1ccccc1[C@H](c1cccc2ccccc12)[C@@](C)(C#N)C(=O)N1CCC(c2cccc(C(F)(F)F)c2)CC1 | inactive
Cc1cnc(Nc2ccc(OCCN3CCCC3)cc2)nc1Nc1cccc(S(=O)(=O)NC(C)(C)C)c1 | inactive
Cc1cc(Nc2nc(N[C@@H](C)c3ncc(F)cn3)ncc2Cl)n[nH]1 | inactive
CCN(CCCO)CCCOc1ccc2c(Nc3cc(CC(=O)Nc4cccc(F)c4)[nH]n3)ncnc2c1 | inactive
COc1ccc(CC2=NN3C([C@@H](CCc4ccccc4)[C@@H](C)O)=NC(C)C3C(=O)N2)cc1OC (some centres not stated) | inactive
CC[C@@H](C)[C@H](NC(=O)[C@H](CC1CCCCC1)NC(=O)c1ccno1)C(=O)N1CCC2(CCc3ccccc32)CC1 | inactive
CC1(C)SCCN(S(=O)(=O)c2ccc(OCC#CCO)cc2)[C@@H]1C(=O)NO | inactive
CCN(c1ccccc1)c1cc(NC)[n+](C)c(C)n1 | inactive
C[C@H](NC(=O)Cc1cc(F)cc(F)c1)C(=O)N[C@@H]1C(=O)N(C)c2ccccc2-c2ccccc21 | inactive
CCc1cc(Nc2nccc(-c3c(-c4ccc(OC)c(C(=O)Nc5c(F)cccc5F)c4)nc4ccccn34)n2)c(OC)cc1N1CCC(N2CCN(S(C)(=O)=O)CC2)CC1 | inactive
CS(=O)(=O)c1ccc(C(=O)Nc2ccc(Cl)c(-c3ccccn3)c2)c(Cl)c1 | inactive
Cc1csc(NC(=O)c2sc3nc4c(c(C(F)(F)F)c3c2N)CCC4)n1 | inactive
CNC(=O)c1ccccc1Sc1ccc2c(/C=C/c3ccccn3)n[nH]c2c1 | inactive
O=C(C=Cc1ccc(/C=C/C(=O)Nc2ccc(C3=NCCN3)cc2)cc1)Nc1ccc(C2=NCCN2)cc1 | inactive
COc1ccc(-c2ccc3c(N4CCOCC4)nc(N4C[C@@H](C)O[C@@H](C)C4)nc3n2)cc1CO | inactive

SMILES | Potency
O=C1CCCC2=C1C(c1[nH]ncc1Cl)N=C(Nc1nc3ccccc3o1)N2 (configuration not stated) | inactive
Cc1ccc2c(c1)C(=O)[C@@]1(O)CCN(c3ccccc3)C1=N2 | inactive
C[C@@H]1C[C@H]2[C@@H]3CCC4=CC(=O)C=C[C@]4(C)C3(F)[C@@H](O)C[C@]2(C)[C@@]1(O)C(=O)CO (some centres not stated) | inactive
COc1cc2c(cc1OC)CN(CCc1ccc(NC(=O)c3cccc4c(=O)c5cccc(OC)c5[nH]c34)cc1)CC2 | inactive
O=c1[nH]c(-c2ccc(C(F)(F)F)cc2)nc2c1CSCC2 | inactive
CCn1c(-c2nonc2N)nc2cnc(Oc3cccc(NC(=O)c4ccc(OCCN5CCOCC5)cc4)c3)cc21 | inactive
O=C1[C@H](Cc2ccc(O)cc2)N2C(=O)CCN(C(=O)NCc3ccccc3)[C@H]2CN1Cc1cccc2ccccc12 | inactive
NC(=O)c1ccc(I)c([N+](=O)[O-])c1 | inactive
C[C@@H]1CN(Cc2ccc(F)cc2)[C@@H](C)CN1C(=O)c1cc2c(C(=O)C(=O)N(C)C)cn(C)c2cc1Cl | inactive
Cc1cc(-c2nnc3n2CCCCC3)c(C)n1-c1ccc(F)cc1 | inactive
O=C(O)CCc1ccc(NCc2cccc(Oc3ccccc3)c2)cc1 | inactive
CC(C)OC(=O)C1=CN(C(=O)c2ccc(F)c(F)c2)CC(C)(C)c2c1[nH]c1ccccc21 | inactive
CCOc1cc(C(=O)Nc2ccc(Cl)c(-c3nc4ccccc4[nH]3)c2)cc(OCC)c1OCC | inactive
Cn1cc(-c2ccc3nnc(C(F)(F)c4ccc5ncccc5c4)n3n2)cn1 | inactive
O=C(O)[C@@H](c1ccc(OCc2ccc3ccccc3n2)cc1)C1CCCC1 | inactive
CCCS(=O)(=O)Nc1ccc(F)c(C(=O)c2c[nH]c3ncc(Cl)cc23)c1F | inactive
CCCS(=O)(=O)Nc1ccc(F)c(C(=O)c2c[nH]c3ncc(-c4ccc(Cl)cc4)cc23)c1F | inactive
OCCn1cc(-c2cnc3nnn(Cc4ccc5ncccc5c4)c3n2)cn1 | inactive
